Some test systems named below: HCT-15 colon; HT29 colon; SNB-75 CNS; SNB-19 CNS; U251 CNS; PC-3 prostate; SK-MEL-5 melanoma; UACC-62 melanoma; LOX IMVI melanoma; SK-MEL-28 melanoma.
Common to all, as to assay: NCI-60 one-dose screen, 48 h (100 = growth as untreated, 0 = no growth, -100 = all killed)
Conditions in all cases: 10 µM unless noted

This is part of a sample that, as a whole, favours compounds with a hit. Of some 83,000 tested, about 20% had one in any assay.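 A percent growth of 40 corresponds to 60% growth inhibition; 0 means no net growth; -100 means all cells died. Active threshold: below 10.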 A number with no mark means an inactive call. Calls of active or inactive are those of the source.

In the case of `C#Cc1ccc(NC(=O)c2ccc(/C=C/C(=O)c3nccn3C)cc2)c(F)c1`, the growth is 7.76% (active) in the assay on HCT-15 colon; 15.8% in the assay on HT29 colon; 17.7% in the assay with SNB-75 CNS; 23% in the assay with SNB-19 CNS; 5.03% (active) in the assay with U251 CNS; 29.9% in the assay on PC-3 prostate. The growth in the assay with SK-MEL-5 melanoma is 60.5%; with UACC-62 melanoma, 29.9%; in the assay with LOX IMVI melanoma, -60.8% (active); in the assay on SK-MEL-28 melanoma, 84%.
Turning to `COc1cc(C2=NN(C(C)=O)C(c3ccc(N4CCOCC4)cc3)C2)cc(OC)c1OC` (stereo not given), the growth in the assay with HCT-15 colon was 107%; in the assay on HT29 colon, 109%; in the assay on SNB-75 CNS, 96%; with SNB-19 CNS it was 98.6%; with U251 CNS, 104%; in the assay on PC-3 prostate it was 106%. In addition, the growth in the assay on SK-MEL-5 melanoma was 97.7%; with UACC-62 melanoma it was 87.8%; with LOX IMVI melanoma, 98.1%; in the assay with SK-MEL-28 melanoma it was 104%.
Turning to `Cc1cc(O)c(=O)cc2c1C[C@H]1CC(C)(C)/C=C/C[C@]3(C)Oc4cc(=O)c(O)cc(C)c4C[C@H]3C[C@H](O)[C@@]1(C)O2`, the growth with HCT-15 colon was 18.5%; in the assay with HT29 colon, 8.78% (active); in the assay with SNB-75 CNS, 23.9%; with SNB-19 CNS, 11.2%; in the assay on U251 CNS, 3.83% (active); in the assay with PC-3 prostate, 9.28% (active). Besides, the growth with SK-MEL-5 melanoma was -46.5% (active); in the assay on UACC-62 melanoma it was -41% (active); in the assay on LOX IMVI melanoma it was 6.81% (active); with SK-MEL-28 melanoma, 11.1%.
Regarding `Cc1ccc(Cc2cnc(NC(=O)/C(C#N)=C/c3ccc(-c4ccc(Cl)cc4)o3)s2)cc1`, the growth was 93.3% in the assay on HCT-15 colon; 97.1% in the assay with HT29 colon; 94.9% in the assay on SNB-75 CNS; 106% in the assay with SNB-19 CNS; 102% in the assay on U251 CNS; 87.6% in the assay with PC-3 prostate. Further, the growth in the assay with SK-MEL-5 melanoma is 92.4%; with UACC-62 melanoma it was 95.4%; in the assay with LOX IMVI melanoma, 81.3%; with SK-MEL-28 melanoma, 103%.
In the case of `Brc1cccc(/C=N/Nc2nc(N/N=C/c3cccc(Br)c3)nc(N3CCOCC3)n2)c1`, the growth is -8.94% (active) in the assay on HCT-15 colon; 6.61% (active) in the assay with HT29 colon; 107% in the assay on SNB-75 CNS; 77.9% with SNB-19 CNS; 42.7% with U251 CNS; 36.5% in the assay with PC-3 prostate. The growth in the assay on SK-MEL-5 melanoma is 20.7%; in the assay with UACC-62 melanoma it was 56%; in the assay on LOX IMVI melanoma, 5.23% (active); in the assay with SK-MEL-28 melanoma, 17.1%.
For the compound `COc1ccc(-c2no[n+]([O-])c2Nc2ccccc2Br)cc1`, the growth in the assay with HCT-15 colon is 97.1%; with HT29 colon, 119%; in the assay with SNB-75 CNS it was 92%; with SNB-19 CNS it was 89.5%; in the assay with U251 CNS, 95%; in the assay on PC-3 prostate, 76.8%. Further, the growth is 93.5% with SK-MEL-5 melanoma, 71.6% in the assay with UACC-62 melanoma, 95.6% with LOX IMVI melanoma and 99.8% in the assay with SK-MEL-28 melanoma.
`Cc1[nH]nc2ccc(-c3nc4cnc(N5CCN(C)CC5)cn4c3Nc3ccc(F)cc3Br)cc12`: the growth in the assay on HCT-15 colon is 27.8%; in the assay with HT29 colon it was 4.1% (active); with SNB-75 CNS, 82.7%; with SNB-19 CNS, 45.4%; with U251 CNS, 14.4%; in the assay with PC-3 prostate, 47.6%. Besides, the growth in the assay with SK-MEL-5 melanoma was 75.4%; with UACC-62 melanoma it was 17.9%; in the assay on LOX IMVI melanoma it was -10.4% (active); in the assay on SK-MEL-28 melanoma it was 62.8%.
As to `Cc1ccc(NC(=O)c2cc(/C=C/C(=O)NO)cc(C(F)(F)F)c2)cc1Nc1nccc(-c2cccnc2)n1`, the growth with HCT-15 colon was 55.2%; with HT29 colon, 7.3% (active); in the assay on SNB-75 CNS it was -5.81% (active); with SNB-19 CNS it was -0.0394% (active); in the assay with U251 CNS, -65.1% (active); with PC-3 prostate it was 18.9%. Further, the growth is -88% (active) in the assay with SK-MEL-5 melanoma, -41.3% (active) in the assay on UACC-62 melanoma, -68.2% (active) with LOX IMVI melanoma and -7.78% (active) with SK-MEL-28 melanoma.
As to `CNC(=O)c1cc(Oc2ccc3nc(NC(=O)c4cccc(C(F)(F)F)c4)sc3c2)ccn1`, the growth was 98.1% in the assay on HCT-15 colon; 106% in the assay on HT29 colon; 90.7% in the assay with SNB-75 CNS; 93.3% in the assay on SNB-19 CNS; 104% in the assay with U251 CNS; 102% with PC-3 prostate. The growth in the assay with SK-MEL-5 melanoma was 101%; in the assay with UACC-62 melanoma, 85%; in the assay on LOX IMVI melanoma, 99.3%; in the assay with SK-MEL-28 melanoma, 89.8%.
For `CS(=O)(=O)c1ccc2c(c1)c1c(n2C(=O)c2ccc(Cl)cc2)CCCC1`, the growth with HCT-15 colon is 25.7%; with HT29 colon, 5.05% (active); in the assay on SNB-75 CNS, 5.66% (active); with SNB-19 CNS, 34.9%; with U251 CNS it was 19.9%; in the assay with PC-3 prostate, 22.7%. Also, the growth in the assay with SK-MEL-5 melanoma is 25.5%; with UACC-62 melanoma it was 23.8%; in the assay on LOX IMVI melanoma, 40.5%; in the assay on SK-MEL-28 melanoma, 60.9%.
Take `COc1ccc(CCN2C(=O)CSC2=S)cc1OC`: the growth with HCT-15 colon was 84%; with HT29 colon, 109%; with SNB-75 CNS, 112%; in the assay on SNB-19 CNS, 99.9%; with U251 CNS it was 99.5%; with PC-3 prostate it was 91.2%. Also, the growth was 85.2% in the assay with SK-MEL-5 melanoma, 97% in the assay on UACC-62 melanoma, 56.6% in the assay with LOX IMVI melanoma and 102% in the assay on SK-MEL-28 melanoma.
In the case of `CCOC(=O)/C=c1\sc2n(c1=O)C1C(NN=2)N(CC)C(=O)N1CC` (stereo not given), the growth was 31% in the assay on HCT-15 colon; 26.4% in the assay on HT29 colon; 52.2% in the assay with SNB-75 CNS; 54.2% with SNB-19 CNS; 68.9% in the assay on U251 CNS; 55.7% in the assay on PC-3 prostate. Besides, the growth in the assay with SK-MEL-5 melanoma was 54%; with UACC-62 melanoma, 39%; with LOX IMVI melanoma, 53.5%; with SK-MEL-28 melanoma it was 71.9%.
`CCC(CC)n1c(=O)c(SC2=NC3C(NN2)N(CC)C(=O)N3CC)c(C(=O)O)c2ccccc21` (stereo not given): the growth was 14.2% with HCT-15 colon; 2.44% (active) in the assay with HT29 colon; 39.6% in the assay with SNB-75 CNS; 35.2% in the assay on SNB-19 CNS; 14.8% with U251 CNS; 23.9% in the assay on PC-3 prostate. Besides, the growth in the assay on SK-MEL-5 melanoma is 6.37% (active); in the assay on UACC-62 melanoma, 22.5%; in the assay with LOX IMVI melanoma, 23%; in the assay with SK-MEL-28 melanoma, 65.4%.
